Screening data deposited in PubChem BioAssay by several laboratories.
697 NFkB inh = inhibitors of PMA/ionomycin-induced NF-kB reporter, 697 cells, primary screen, B-cell NF-kB inhibitor project, cell-based, luminescence, uHTS; 697 B-cell NF-kB luciferase reporter, 16 h; inhibition, % at 4 µM; 330,000 tested, 0.33% active; AID 435022, 2010; in the data active = inhibition above about 35%
Mdm2 MdmX PPI = inhibitors of human Mdm2-MdmX association, primary screen, cell-based, luminescence, split luciferase, SaOS-2, uHTS. Protein Mdm4 (Homo sapiens) + E3 ubiquitin-protein ligase Mdm2 (Homo sapiens), …. SaOS-2 split-luciferase Mdm2/MdmX complementation. inhibition, % at 8 µM. 330,000 tested, 3% active. AID 485346, 2010;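 active = inhibition of at least 50% at 8 µM in the primary screen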
Target sequence (O15151 whole entry, looked up): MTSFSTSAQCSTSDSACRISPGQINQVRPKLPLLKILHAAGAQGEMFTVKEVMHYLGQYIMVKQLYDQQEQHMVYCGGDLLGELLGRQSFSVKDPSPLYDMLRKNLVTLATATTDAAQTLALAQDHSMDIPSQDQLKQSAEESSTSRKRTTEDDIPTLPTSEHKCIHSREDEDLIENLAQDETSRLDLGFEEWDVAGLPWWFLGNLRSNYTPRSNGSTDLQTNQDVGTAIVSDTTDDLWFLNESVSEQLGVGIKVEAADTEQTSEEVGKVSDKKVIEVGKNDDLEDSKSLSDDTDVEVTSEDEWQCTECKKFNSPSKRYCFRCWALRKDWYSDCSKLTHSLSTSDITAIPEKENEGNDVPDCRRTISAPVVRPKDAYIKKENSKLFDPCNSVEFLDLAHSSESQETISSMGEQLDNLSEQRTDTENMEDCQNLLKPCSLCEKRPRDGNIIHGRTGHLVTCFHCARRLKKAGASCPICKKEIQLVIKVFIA
Target sequence (Q00987 whole entry, looked up): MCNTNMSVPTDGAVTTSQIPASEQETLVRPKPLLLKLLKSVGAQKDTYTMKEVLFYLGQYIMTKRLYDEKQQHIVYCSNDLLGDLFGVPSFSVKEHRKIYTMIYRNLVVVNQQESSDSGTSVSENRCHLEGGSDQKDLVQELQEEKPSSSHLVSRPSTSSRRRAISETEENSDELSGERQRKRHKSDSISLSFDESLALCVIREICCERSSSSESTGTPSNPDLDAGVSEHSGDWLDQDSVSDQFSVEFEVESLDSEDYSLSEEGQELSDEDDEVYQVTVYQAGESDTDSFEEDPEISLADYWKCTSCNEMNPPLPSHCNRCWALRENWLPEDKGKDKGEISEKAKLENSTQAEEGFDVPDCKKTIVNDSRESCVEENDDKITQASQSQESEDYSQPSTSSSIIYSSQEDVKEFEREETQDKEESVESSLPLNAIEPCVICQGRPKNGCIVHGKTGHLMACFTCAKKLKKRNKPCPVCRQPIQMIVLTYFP
Jurkat NFkB inh = inhibitors of induced NF-kB luciferase reporter, primary screen, TCR NF-kB activation inhibitor project, cell-based, luminescence, uHTS. Jurkat, PMA/ionomycin-induced NF-kB luciferase reporter. inhibition, % at 4 µM. 330,000 tested, 0.53% active; in the data active = inhibition above about 50%
Gli-Sufu block = Gli-Sufu pathway antagonists, primary screen, luciferase luminescence, Sufu-KO-LIGHT cells, uHTS | AID 588413, 2011 | inhibition, % at 5 µM | 340,000 tested, 0.74% active | Sufu-KO-LIGHT fibroblasts, Gli luciferase reporter luminescence;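 active = inhibition above about 55%, limit read from the data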;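 note: 0% = DMSO-treated cells and 100% = wells with medium but no cells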
Shn3 inh set2 = reduction of Shn3 3'UTR firefly luciferase signal, primary screen, Schnurri-3 inhibitor project, cell-based, Clone20 osteoblasts, set 2; 360,000 tested, 0.52% active; inhibition, % at 12.5 µM; AID 588674, 2011; Clone20 osteoblast Shn3 3'UTR firefly luciferase, 24 h;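 active = mean inhibition of at least 75% with every replicate also reaching 75%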;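 note: 0% = median of neutral control wells and 100% = pilot-screen positive control compound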
Gli-Sufu confirm = Gli-SUFU pathway antagonists, confirmation, single concentration, luciferase luminescence, Sufu-KO-LIGHT cells. 2,500 tested, 40% active. Gli luciferase reporter. inhibition, % at 5 µM. shares compounds with Gli-Sufu block;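 active = mean inhibition at 5 µM reaching about 45%, limit read from the data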;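 note: plate controls were DMSO-treated cells for no effect and wells lacking cells for full effect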
SufuKO cytotox = cytotoxicity in Sufu-KO-LIGHT cells, confirmation, cytotoxicity control for Gli-SUFU antagonist project, cell-based, ATP luminescence, single concentration. shares compounds with Gli-Sufu block. cytotoxicity, % at 5 µM. 2,500 tested, 32% active. AID 651994, 2013;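 active = mean cytotoxicity at 5 µM above about 25%, limit read from the data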;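 note: cells exposed to compound overnight for roughly 16 to 18 hours; plate controls were DMSO wells with cells for no effect and medium without cells for full effect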
Wnt3a counter = Wnt3a reporter signal inhibition, confirmation, counter-screen for Gli-SUFU antagonist project, Wnt-LIGHT cells, luminescence, single concentration | Wnt3a-driven luciferase reporter | AID 651995, 2013 | shares compounds with Gli-Sufu block | 2,500 tested, 20% active | inhibition, % at 6.25 µM;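 active = mean inhibition above about 25%, limit read from the data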
Numbers without * were called inactive; ! = not confirmed by another sample. The list is not random: actives were taken first. Their share in the collection is about 3.8%.

Screening COC(=O)c1c(-n2cnnn2)sc(C)c1C returned 697 NFkB inh 13.7, Mdm2 MdmX PPI 22.8, Jurkat NFkB inh 8.7, Gli-Sufu block 50.3, Shn3 inh set2 5.5, Gli-Sufu confirm 19.6, SufuKO cytotox 2.2 and Wnt3a counter -41.4.
Screening CN(C)c1ccc(NC(=O)COC(=O)c2ccc3c(c2)OCO3)cc1 returned 697 NFkB inh 6.5, Mdm2 MdmX PPI -1.6, Jurkat NFkB inh -0.3, Gli-Sufu block 30.1 and Shn3 inh set2 8.6.
Screening CCC1CCCCN1CCCNC(=O)Cn1c(=O)c2cccn2c2cccnc21 (stereo not given) returned 697 NFkB inh -59.3, Mdm2 MdmX PPI -4.8, Jurkat NFkB inh -15.8, Gli-Sufu block 69.3*, Shn3 inh set2 6.5, Gli-Sufu confirm 23.6, SufuKO cytotox 2.0 and Wnt3a counter 15.2.
`Cc1nnc(N/N=C/c2cc([N+](=O)[O-])c(N3CCC(C)CC3)cc2N2CCC(C)CC2)n1N` gave 697 NFkB inh 2.4, Mdm2 MdmX PPI 16.3, Jurkat NFkB inh 6.2, Gli-Sufu block 85.0*, Shn3 inh set2 65.6, Gli-Sufu confirm 87.5*, SufuKO cytotox 36.4* and Wnt3a counter -22.3.
Screening N#C/C(=C\c1ccc(OCc2cccc(C(=O)O)c2)cc1)C(=O)NCc1ccco1 returned 697 NFkB inh -153.7, Mdm2 MdmX PPI -91.5, Jurkat NFkB inh -50.6, Gli-Sufu block -100.6 and Shn3 inh set2 -42.4.
Cc1nc2sccn2c(=O)c1S(=O)(=O)NCC1CCN(Cc2ccccc2Cl)CC1 was read as 697 NFkB inh -26.4, Mdm2 MdmX PPI -5.6, Jurkat NFkB inh -7.8, Gli-Sufu block 0.1 and Shn3 inh set2 -13.0.
COc1cccc(C(=O)C2CCCN(C(=O)c3ccc(C#CC(C)(C)O)cc3)C2)c1 (stereo not given) was read as 697 NFkB inh -24.7, Mdm2 MdmX PPI 20.3, Jurkat NFkB inh -17.5, Gli-Sufu block 59.5*, Shn3 inh set2 13.9, Gli-Sufu confirm 17.6, SufuKO cytotox 14.0 and Wnt3a counter -45.0.
COc1ccccc1N=Nc1nc(-c2ccccc2)c(-c2ccccc2)[nH]1 was read as Gli-Sufu block -47.6 and Shn3 inh set2 -10.3.
CC1=C(Nc2ccc(C(=O)O)cc2)C(=O)c2ccccc2C1=O was read as 697 NFkB inh -10.0, Mdm2 MdmX PPI 14.5, Jurkat NFkB inh -5.5, Gli-Sufu block 2.2 and Shn3 inh set2 -3.6.
For COc1c(Cl)ccc(Cl)c1C(=O)NCc1ccco1 the results were 697 NFkB inh 11.2, Mdm2 MdmX PPI 16.2, Jurkat NFkB inh 6.1, Gli-Sufu block 51.1, Shn3 inh set2 -16.0, Gli-Sufu confirm 14.1, SufuKO cytotox 1.8 and Wnt3a counter 2.8.
Screening CC(C)CN(CC(C)C)c1nc(N)c(C#N)c(CC#N)c1C#N returned 697 NFkB inh -17.1, Mdm2 MdmX PPI 10.6, Jurkat NFkB inh 20.8, Gli-Sufu block 88.8*, Shn3 inh set2 21.0, Gli-Sufu confirm 18.2, SufuKO cytotox 10.3 and Wnt3a counter 13.4.
OC(c1ccc(F)c(F)c1)c1ncc(-c2ccc(F)cc2)[nH]1 (stereo not given) was read as Shn3 inh set2 -11.2.
`CCc1nc(N)nc(N)c1-c1ccc(N(C)Cc2ccccc2)c([N+](=O)[O-])c1` gave Gli-Sufu block 62.5*, Shn3 inh set2 83.3, Gli-Sufu confirm 49.0*, SufuKO cytotox 21.0 and Wnt3a counter 16.7.
